Screening results: PubChem BioAssay, National Center for Advancing Translational Sciences (NCATS)
Hits are enriched below; roughly 1.5% of the tested compounds scored in any of these assays.
12-LOX inh = inhibitors of human 12S-lipoxygenase ALOX12 | P18054 | purified 12hLO, xylenol orange hydroperoxide absorbance | Potency, µM (series often up to 108 µM), usual class: inhibitors | 580,000 tested, 1.1% active
Target sequence (P18054 whole entry, looked up): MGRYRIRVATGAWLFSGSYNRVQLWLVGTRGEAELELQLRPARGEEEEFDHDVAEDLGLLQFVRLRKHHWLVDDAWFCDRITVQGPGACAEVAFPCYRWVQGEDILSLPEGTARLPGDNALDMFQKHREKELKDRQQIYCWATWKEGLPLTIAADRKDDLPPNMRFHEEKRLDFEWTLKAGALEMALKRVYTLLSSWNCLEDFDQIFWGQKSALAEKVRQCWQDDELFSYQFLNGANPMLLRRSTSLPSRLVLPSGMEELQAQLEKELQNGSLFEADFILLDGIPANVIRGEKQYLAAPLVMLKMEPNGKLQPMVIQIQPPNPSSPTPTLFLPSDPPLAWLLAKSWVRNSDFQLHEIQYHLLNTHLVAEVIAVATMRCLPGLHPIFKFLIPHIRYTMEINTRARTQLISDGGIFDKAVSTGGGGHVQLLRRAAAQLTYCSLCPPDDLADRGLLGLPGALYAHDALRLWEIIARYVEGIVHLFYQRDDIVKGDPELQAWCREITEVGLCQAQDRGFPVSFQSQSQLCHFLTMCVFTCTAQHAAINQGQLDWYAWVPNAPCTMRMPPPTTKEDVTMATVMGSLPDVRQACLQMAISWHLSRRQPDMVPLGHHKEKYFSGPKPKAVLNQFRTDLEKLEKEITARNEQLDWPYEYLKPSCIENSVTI
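Purified human 12hLO at 150 nM in 25 mM Hepes, 0.01% Triton X-100, pH 7.0, preincubated 15 min at room temperature with compound. Reaction started with 40 uM arachidonic acid, 30 min at room temperature. Hydroperoxide measured by Fe-xylenol orange, 573/405 nm absorbance ratio.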
Integrin act MD = integrin-mediated muscular dystrophy alleviation activation | alpha7betagal myoblasts, beta-gal FDG fluorescence, 48 h | Potency, µM (highest dose often 38.3 µM), actives largely listed as activators | 350,000 tested, 0.064% active; also: nearly all actives have a fitted effect of over 60% in size
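alpha7betagal+/- myoblasts (passage 13, 250/well) treated 48 h at 37C with compounds at 1:260 dilution of DMSO stock. Lysed, then beta-galactosidase activity read as FDG fluorescence (ex 480/em 540) after 30 min, with pre-read for autofluorescence.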
Nrf2 ARE act = activators of Nrf2 (ARE) signaling; AREc32 ARE-luciferase reporter (MCF7-derived line), luminescence, 24 h; Potency, µM (top dose mostly 46.1 µM), usual class: activators; 410,000 tested, 0.31% active; AID 624171; also: nearly all actives have a fitted effect of over 65% in size
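AREc32 cells carrying an ARE-driven firefly luciferase reporter were seeded at 1000 cells/well in OPTI-MEM with 5% FBS, then exposed to compound for 24 hr at 37 deg C. Luminescence was read with Steady-Glo after 30 min at RT.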
IL-2 act = activates IL-2 in a cell-based reporter assay; AID 652025; activation, % (series mostly up to about 46 µM); 360,000 tested, 0.065% active; IL-2 activation reporter assay, cell-based qHTS; stimulated with anti-CD3/CD4/CD28 beads; in transgenic mouse T cells; in the data active = activation above about 50%; inconclusive = mostly about 30% to 49%
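Readout: EGFP and DsRed signals by fluorescent plate cytometry. Unstimulated transgenic mouse T cells received compound 60 min before antibody-bead stimulation, then incubated 18 h at 37 degrees C.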
uPA generation = cell surface uPA generation inhibition | cell surface uPA generation assay, qHTS | Potency, µM (titrated, usually from 38.3 µM), most hits filed as inhibitors | 330,000 tested, 0.31% active; active = well fitted inhibition curve with a large enough effect; inconclusive = small, poorly fitted or top-dose-only effect; inactive = no such curve, though single readings can be large or run the other way; tested in mouse RAW 264.7 cells; also: nearly all actives have a fitted effect of over 55% in size
Hits are given with their value; 0 = inactive; ? = inconclusive; - = no result shown; ! = not confirmed by another sample; [ ] = dose if it differs, or a comment. Unless noted, calls follow the shape of the dose curve; as a rule, active = well fitted curve in the direction sought with a large enough effect; inconclusive = small, poorly fitted or top-dose-only effect, or another doubt; inactive = no such curve, though single readings can be large; an effect the other way counts as inactive or inconclusive.

SMILES | 12-LOX inh | Integrin act MD | Nrf2 ARE act | IL-2 act | uPA generation
CSc1ccccc1NC(=O)CN(C)C(C)C(=O)Nc1ccc(SC(F)F)cc1 (configuration not stated) | 0 | - | - | - | -
C=CCOc1ccccc1CN(C(=O)CCl)c1ccc2c(c1)OCO2 | ? | 0 | 22µM | 0 | 0
COc1cccc(Nc2nc(-c3ccccc3O)nc3ccccc23)c1 | ? | 0 | 0 | 64 | 0
CC(/C=C/c1ccccc1)=N\NC(=S)NC(C)C | ? | 0 | 0 | 0 | 0
Cn1c(-c2ccsc2)cc2c(Nc3ccc(Oc4ccccc4)cc3)nccc21 | 0 | - | - | - | -
O=c1cc(-c2ccc(O)cc2)oc2ccc3ccccc3c12 | 0 | 0 | 0 | 0 | 0.891µM
O=C(Cn1cnc2ccccc21)N/N=C/C(Br)=C/c1ccccc1 | 0 | 0 | 7.08µM | 0 | 0
COc1ccc(-[n+]2c(C)cc(/C=C3\Sc4ccccc4N3C)cc2C)cc1 | ? | 0 | 0 | 0 | ?
O=C(NC(=S)Nc1cc(Cl)ccc1Cl)c1ccco1 | 0 | 0 | 11µM | 0 | -
C/C(CC(=O)Nc1ccc(Cl)c(Cl)c1)=N\NC(N)=S | 1µM | 0 | 0 | 0 | 0
O=C(NCc1ccco1)C1CCN(c2nccn3nc(-c4ccc(F)cc4)cc23)CC1 | 0 | - | - | - | -
CN(C)CCCN(C(=O)c1ccc2c(c1)OCCO2)c1nc2ccc(Cl)cc2s1 | 45µM | - | - | - | -
O=C(NN=Cc1c(O)ccc2ccccc12)c1ccc2c(c1)OCO2 | 0 | 0 | 0 | 0 | 8.9µM
Fc1ccc(N/N=C2/CC(c3ccccc3)Oc3ccccc32)c(F)c1 (configuration not stated) | ? | 0 | 13µM | 0 | 0
Cn1nnc(NC(=S)NC(=O)c2ccco2)n1 | ? | 0 | 0 | 0 | 0
O=c1[nH]c(/C=C/c2ccc(Br)cc2)nc2ccccc12 | 0 | ? | 0 | 0 | ?
CCN(Cc1ccccc1)c1ccc(/C=N/NC(=S)NC(C)C)cc1 | 45µM | 0 | 0 | 0 | 0
O=S(=O)(N/N=C1/CC(c2ccccc2)Oc2ccccc21)c1ccc(Br)cc1 (configuration not stated) | 0 | 0[7.66 µM] | 0 | 0 | 0
Cc1ccc(C)n1C1C(=O)N(Cc2ccc(C(C)C)cc2)c2c(F)cccc21 (configuration not stated) | 32µM | - | - | - | -
Cc1ccc(C(Nc2ccccn2)c2ccc3cccnc3c2O)cc1 (configuration not stated) | 18µM | - | 0 | - | -
COC[C@@H]1CN(Cc2cc(Cl)ccc2F)C[C@H]1C(N)=O | 0 | - | - | - | -
CCn1c(/C=C/c2ccc(F)cc2)nc2ccccc2c1=O | 0 | 0 | 0 | 0 | ?
C=CCc1cc(OC)ccc1OCC(O)CN1CCN(c2ccc(OC)cc2)CC1 (configuration not stated) | 35µM! | 0 | 0 | 0 | 0
Cc1sc2nc(C3CC3)nc(N3CCN(C(=O)c4ccc(Cl)cc4)CC3)c2c1C | 25µM | 0 | 0 | 0 | 0
C=CCN(Cc1cccs1)C(=O)/C=C/c1ccccc1 | 0 | - | - | - | -
SMILES | 12-LOX inh | Integrin act MD | Nrf2 ARE act | IL-2 act | uPA generation
Cc1ccc(C(=O)NC(=S)Nc2cccc(NC(=O)c3ccccc3)c2)cc1[N+](=O)[O-] | 25µM | 0 | 0 | 0 | 0
Cc1ccc(/C(=N/Nc2nc3ccccc3s2)C2=C(O)c3ccccc3C2=O)cc1 | 3.55µM | 0 | 0 | 0 | -
Cc1nc2scc(CC(=O)NC3CC3)n2c(=O)c1-c1cc(C)n(-c2ccccc2F)n1 | 0 | - | - | - | -
CC[C@H](C)[C@H]1O[C@]2(CC[C@@H]1C)C[C@@H]1C[C@@H](CC=C(C)[C@@H](O[C@H]3C[C@H](OC)[C@@H](O[C@H]4C[C@H](OC)[C@@H](O)[C@H](C)O4)[C@H](C)O3)[C@@H](C)C=CC=C3CO[C@@H]4[C@H](O)C(C)=C[C@@H](C(=O)O1)[C@]34O)O2 | - | - | 0 | 0 | 2.5µM
COc1cccc(C2C(=O)c3ccccc3C2=O)c1 | ? | 0 | 0 | 0 | 0
O=Cc1cnc(N2CCCCC2)s1 | 0 | 11µM | 0 | 0 | 0
Oc1ccc(Nc2nc(-c3ccccc3F)nc3ccccc23)cc1 | 18µM! | 0 | 0 | 0 | ?
CCN(CC)CCNC(=O)c1ccc(NC(=O)c2ccc3c(c2)CCC3)cc1 | ? | 0 | 0 | 0 | 0
CN(C)S(=O)(=O)c1ccc(N2C(=O)CC2(/C=C/c2ccccc2)C(=O)NC2CCCC2)cc1 (configuration not stated) | 0 | 0 | 0 | 0 | 0
O=C(Nc1cc(S(=O)(=O)N2CCOCC2)ccc1N1CCCC1)c1ccc2c(c1)S(=O)(=O)c1ccccc1C2=O | 14µM | 0 | 0 | 0 | 0
O=C(CN1CCN(c2ccc([N+](=O)[O-])c3cnccc23)CC1)Nc1ccc(F)cc1 | 0 | - | - | - | -
COCCCn1cc(CN2CC(N3CCCCC3)CS2(=O)=O)nn1 (configuration not stated) | 0 | - | 0 | 0 | -
CCn1nccc1C(=O)N1CCC(N2C[C@H](O)C[C@H]2C(=O)NC2CCCCC2)CC1 | 0 | - | - | - | -
Cc1ccc(C(=O)/C=C/c2ccccc2C)cc1C | 0 | - | - | - | -
COC(=O)c1ccc(CSc2ccc3nnc(-c4cccc(F)c4)n3n2)o1 | 28µM | 0 | 0 | 0 | 0
CC(=O)c1c(C)[nH]c(C(=O)/C(C#N)=C/c2cccc(C)c2)c1C | ? | 0 | 0 | 0 | 0
O=c1c(C(c2ccc(O)cc2)c2c(O)nc3n(c2=O)CCS3)c(O)nc2n1CCS2 | 0 | 0 | 0 | 0 | 0
COc1cccc(/C=C2\SC(=S)N(C(C)C(=O)NC3C=CS(=O)(=O)C3)C2=O)c1 (configuration not stated) | 0 | 0 | 18µM | 0 | ?
C/C(=N\NC(=S)Nc1ccc(F)cc1)c1ccc2c(c1)OCCO2 | 35µM | 0 | 0 | 0 | ?
Cc1cc(N/C=C/C(=O)c2ccccc2)ccc1Br | 0 | 0 | 5.62µM | 0 | 0
CCN(C(=O)c1cccs1)C1CC1 | 0 | - | - | - | -
CSc1cccc(NC(=S)N2CCCN(Cc3cccc(Cl)c3)C2)c1 | 35µM | 0 | 0 | 0 | 0
CCCSc1ncc(Cl)c(C(=O)Nc2nnc(CC)s2)n1 | 0 | - | - | - | -
O=C1C=C(C#Cc2ccccc2)C[C@@H](c2ccc(F)cc2)C1 | 0 | 0 | 8.9µM | 0 | -
Oc1c(Cl)cc(Cl)c2c1NCCC2 | ? | 0 | 0 | 0 | 0
SMILES | 12-LOX inh | Integrin act MD | Nrf2 ARE act | IL-2 act | uPA generation
CCC(C)c1ccc(NC(=S)Nc2ccc(OC)cc2)cc1 (configuration not stated) | 45µM | 0 | 0 | 0 | 0
O=C([C@@H]1C[C@H](F)CN1C(=O)c1ccsc1)N1CCCCC1 | 0 | - | - | - | -
Cc1ccc(-c2cc(C(=O)NN3CCOCC3)c3cc(Br)ccc3n2)o1 | ? | 0 | 0 | 0 | 0
CC(C)(Cc1ccc(O)cc1)NC(=O)CC(=O)N/N=C/c1ccc([N+](=O)[O-])cc1 | 0 | 0 | 0 | 0 | 0
O=C(Nc1ccc2oc(-c3ccncc3)nc2c1)c1ccc(Cl)cc1 | 0 | - | - | - | -
Cc1ccc2[nH]c(=O)c(CN(CCc3ccccc3)C(c3nnnn3Cc3ccco3)C(C)C)cc2c1 (configuration not stated) | 11.2µM | 0 | 0 | 0 | 0
CCc1ccc2nc(N(CCN(C)C)C(=O)c3ccc4ncsc4c3)sc2c1 | 35µM | 0 | 0 | 0 | 0
CSc1ccc(/C=C2\C(=O)Oc3ccccc32)cc1 | 32µM | - | - | - | -
